An excerpt weighted towards active compounds, which were near 2.1% of everything screened.
F508del corr: F508del CFTR correction, initial screen, CFBE line, single point. CFBE cells, YFP halide quenching; stimulated with forskolin plus potentiator P3; % fluorescence drop versus neutral controls. activity (quench increase), % at 7.58 µM. hit rate 0.36% among 350,000;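 active means mean added fluorescence quench of at least 8% versus neutral control, with both replicates also reaching 8%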;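 further: cells transiently co-express mutant CFTR-F508del with the halide-sensitive YFP; corrector assay measuring rescue of mutant channel to the surface after 24 h compound exposure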
ERAP1 HTS inh: human ERAP1 aminopeptidase inhibitors, primary screen, biochemical, single point, plate reader; inhibition, % at 10.7 µM; recombinant ERAP1, Leu-AMC fluorescence, 60 min; hit rate 0.15% among 340,000; Endoplasmic reticulum aminopeptidase 1 (Homo sapiens), Q9NZ08;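 active means mean replicate inhibition of at least 30%, or all replicates individually reaching that 30% level; inactive means mean below 30% and not every replicate reaching it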;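 further: 0% = neutral control wells and 100% = L-leucinethiol positive control wells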
Target sequence (Q9NZ08 whole entry, looked up): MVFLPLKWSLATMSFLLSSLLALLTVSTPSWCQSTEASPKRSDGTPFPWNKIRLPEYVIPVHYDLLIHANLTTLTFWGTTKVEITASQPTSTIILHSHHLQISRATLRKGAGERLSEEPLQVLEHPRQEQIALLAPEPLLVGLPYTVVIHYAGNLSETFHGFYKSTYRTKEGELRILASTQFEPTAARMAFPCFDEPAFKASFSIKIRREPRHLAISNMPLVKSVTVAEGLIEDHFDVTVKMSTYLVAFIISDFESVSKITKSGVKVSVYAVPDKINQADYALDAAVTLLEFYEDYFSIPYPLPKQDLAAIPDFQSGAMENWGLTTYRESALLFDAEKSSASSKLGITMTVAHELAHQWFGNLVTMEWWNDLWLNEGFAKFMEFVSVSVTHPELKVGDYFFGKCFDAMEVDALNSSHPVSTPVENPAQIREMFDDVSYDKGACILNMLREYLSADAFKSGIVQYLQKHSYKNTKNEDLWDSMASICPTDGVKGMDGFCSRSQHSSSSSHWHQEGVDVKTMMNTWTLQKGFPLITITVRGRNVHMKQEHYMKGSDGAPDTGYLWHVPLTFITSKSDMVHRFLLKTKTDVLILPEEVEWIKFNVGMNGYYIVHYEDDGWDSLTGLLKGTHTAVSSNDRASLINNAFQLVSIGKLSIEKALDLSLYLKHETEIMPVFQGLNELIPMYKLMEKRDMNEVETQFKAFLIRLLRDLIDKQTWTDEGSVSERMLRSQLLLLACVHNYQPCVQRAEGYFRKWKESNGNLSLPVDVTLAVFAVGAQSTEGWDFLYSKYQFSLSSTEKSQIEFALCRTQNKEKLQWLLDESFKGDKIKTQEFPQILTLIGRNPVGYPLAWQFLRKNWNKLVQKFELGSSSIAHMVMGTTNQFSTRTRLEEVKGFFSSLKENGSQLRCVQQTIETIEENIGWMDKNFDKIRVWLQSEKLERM
ARNT TACC3 PPI: disruptors of ARNT/TACC3 protein interaction, primary screen, biochemical, AlphaScreen, single concentration; hit rate 0.66% among 390,000; AlphaScreen His-ARNT PAS-B/GST-TACC3 binding, luminescence; TACC3 fragment carries E629A point mutation; Transforming acidic coiled-coil-containing protein 3 (Homo sapiens), Q9Y6A5; inhibition, % at 9.99 µM;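 active means mean inhibition of replicates at least 50% and at least half of replicates each reaching 50%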;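 further: 0% = complete ARNT plus TACC3 wells and 100% = ARNT alone without TACC3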
Ecoli rRNA inh: reduced GFP signal of wild-type E. coli, primary screen, bacterial rRNA inhibitor project, GFP/RFP fluorescence, OD600, single point; E. coli WT GFP vs humanized-ribosome RFP mutants, 24 h; hits give low values; DMSO median 0, no signal -100; GFP signal change (wild-type ribosome), % (concentration not given with the values); hit rate 1.6% among 350,000; AID 720706, 2013;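 active means significant combined selectivity score with lowered wild-type GFP, culture density cut under 30%, mutant RFP and density less affected; inactive means any of these conditions unmet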
PvdQ inh: P. aeruginosa PvdQ acylase inhibitors, primary screen, biochemical, fluorescence, plate reader and imaging, single point | PvdQ acylase [Pseudomonas aeruginosa LESB58] | purified PvdQ acylase | inhibition, % at 10 µM | hit rate 0.063% among 340,000; in the data active means inhibition above about 30%, passing the limit was not always enough;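 further: 0% = vehicle neutral wells and 100% = reference inhibitor wells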
Starred values were filed as active, the others as inactive; x = no result given.

SMILES | F508del corr | ERAP1 HTS inh | ARNT TACC3 PPI | Ecoli rRNA inh | PvdQ inh
COc1ccccc1OCCNC(=O)c1ccc(S(=O)(=O)N(C)C)cc1 | -1 | 0 | -5 | -18* | 4
CCc1cc2c3c([nH]c2cc1S(=O)(=O)N1CCC2(CC1)OCCO2)CCCC3=O | -3 | 3 | -16 | -26* | -16
c1ccc(CSc2nnc(Cc3ccccn3)o2)cc1 | x | x | 1 | x | -11
O=C(N[C@H]1CC[C@H](CCNS(=O)(=O)c2ccccc2)O[C@H]1CO)c1cccc(F)c1 | -3 | 3 | 3 | -1 | x
Cc1noc(C)c1NC(=O)NCC[C@H]1CC[C@H](NC(=O)c2ccc(F)cc2)[C@H](CO)O1 | -3 | -1 | -7 | -5 | x
C[C@@H]1CN([C@@H](C)CO)C(=O)c2cc(C3=CCCC3)cnc2O[C@H]1CN(C)C(=O)c1cccnc1 | 1 | 1 | -9 | 1 | x
CCc1ccc(-c2cc(C(=O)N/N=C/c3ccccn3)[nH]n2)cc1 | -4 | 2 | 12 | -25* | -7
C[C@@H]1CN([C@@H](C)CO)S(=O)(=O)c2ccc(C3=CCCCC3)cc2O[C@@H]1CN(C)C | 0 | x | x | 1 | x
CCCN1CCCCC(NC(=O)c2ccc3ccccc3c2)C1=O (stereo not given) | 2 | -3 | x | -6 | x
Cc1cc(S(=O)(=O)N(Cc2ccc(F)cc2)CC2CCCO2)ccc1-n1cnnn1 (stereo not given) | 1 | -3 | -13 | -21* | -11
COC(=O)c1c(NC(=O)COC(=O)c2ccccn2)sc(C)c1C | 1 | -1 | -2 | 1 | 3
CC(=O)Nc1ccc(NC(=O)c2ccc(C)c(S(=O)(=O)Nc3cccc(C)c3)c2)cc1 | -2 | 1 | 3 | -27* | 9
COc1ccc(OCC(=O)NNC(=O)CCc2ccccc2)cc1 | 9.8* | 2 | -2 | 11 | 5
Cc1sc(NC(=S)NC(=O)CCc2ccccc2)c(C(N)=O)c1C | 12* | 1 | -4 | -3 | 4
CCCC#Cc1cnc2c(c1)C(=O)N([C@H](C)CO)C[C@@H](C)[C@@H](CN(C)C(=O)c1cccc(F)c1)O2 | 0 | 0 | -4 | 11 | x
O=C(C[C@H]1CC[C@H](NC(=O)C2CC2)[C@@H](CO)O1)NCC1CC1 | -4 | -3 | 0 | 0 | x
Cc1cc(Cl)ccc1NC(=S)NC(C)(C)C | 1 | -1 | 12 | -35* | -10
Cc1cccc(N2C(=O)C(O)=C(C(=O)c3cccs3)C2c2ccc(F)cc2)n1 (stereo not given) | 0 | 2 | x | -1 | -5
Cc1cc(NC(=O)CSc2nccn2-c2cccc(C)c2C)no1 | 1 | -2 | -3 | -28* | -3
O=C(NC1CC1)C1=C[C@@H](c2ccc(Br)cc2)C[C@@H](OCCCCO)O1 | 4 | 0 | -6 | -19* | -5
O=C(NCCc1c[nH]c2ccccc12)Nc1ccccc1 | x | x | -3 | x | 7
CSc1cc(/C=N/O)c(SC)s1 | x | x | 1 | x | -8
Cn1c(/C=C/c2ccccc2)nc2ccccc21 | -4 | 2 | -4 | -24* | -3
CO[C@@H]1CN(C)C(=O)c2ccc(NC(=O)C3CCCC3)cc2OC[C@@H](C)N(C)C[C@@H]1C | 2 | -3 | -6 | 1 | x
N#C/C(C(N)=O)=c1/ccc2c(c1)N1C3=C(CCCC3)CC3CCCCC31N=2 (stereo not given) | x | x | 65* | x | 7
SMILES | F508del corr | ERAP1 HTS inh | ARNT TACC3 PPI | Ecoli rRNA inh | PvdQ inh
CCN(CC)S(=O)(=O)c1cc(NC(=O)C(C)N2CCN(c3ccccn3)CC2)ccc1C (stereo not given) | 1 | 0 | 2 | -20* | 4
COc1cc(/C=C2/SC(=S)N(Cc3ccccc3)C2=O)cc(Cl)c1O | 8.1* | 1 | 1 | 25 | 9
COC(=O)[C@@]1(CCS(=O)(=O)c2ccccc2)N=C(c2ccc(OCCCO)cc2)O[C@H]1c1ccccc1CN=[N+]=[N-] | 3 | 2 | x | x | x
CC(=O)NC(c1cc(F)c2cccnc2c1O)C1CC1 (stereo not given) | 1 | -4 | 40* | -18 | -1
CN(C)C(=O)c1cccc(-c2ccc([C@H]3[C@H](CO)N4CCCCN(CC5CCOCC5)C[C@@H]34)cc2)c1 | 3 | -1 | -7 | 9 | x
COc1ccc(NC(=O)N(C)C[C@H]2Oc3ccc(NC(=O)CCC(F)(F)F)cc3C(=O)N([C@@H](C)CO)C[C@H]2C)cc1 | 0 | 0 | -6 | -6 | x
CC(=O)NC(c1ccc(Cl)cc1)c1ccc2cccnc2c1O (stereo not given) | 12* | -1 | 27 | -2 | 9
S=C(NCCCN1CCOCC1)N1CCN(c2nc(-c3ccccc3)cs2)CC1 | -1 | 9 | -6 | -22* | 3
CCOc1ccc(/C=C2\SC(=S)N(C(C(=O)O)c3ccccc3)C2=O)cc1OC (stereo not given) | -2 | 11 | 0 | -11 | -7
Cn1nc(C(F)(F)F)c(-c2cccc(C(F)(F)F)c2)c1NC(=O)Nc1ccc(F)cc1 | 4 | 3 | x | -28* | x
C/C(=N\NC(N)=O)c1ccc(-n2ccnc2)cc1 | 2 | 0 | x | -16* | 0
O=C(COC(=O)c1n[nH]c2ccccc12)Nc1ccc([N+](=O)[O-])cc1 | x | x | -3 | x | -5
Cc1ccc(S(=O)(=O)N2CCOCC2)cc1NC(=O)COC(=O)c1ccc(Cl)nc1 | 10* | 0 | 3 | 3 | -6
Cc1ccc(S(=O)(=O)Nc2nc(C)c(C(=O)Nc3ccccc3)s2)cc1 | 0 | 0 | 2 | -13 | -9
CCN1[C@@H]2c3ccc(C4=CCCCC4)c(=O)n3C[C@H]1[C@H](CO)[C@H]2C(=O)NC1Cc2ccccc2C1 | 2 | -5 | x | -10 | x
Nc1nc(-c2ccccc2)cn1N | x | x | 48* | x | -8
CC(=O)Nc1ccc2c(c1)C(=O)N(C)[C@@H]1CC[C@@H](CC(=O)NCc3ccc4c(c3)OCO4)O[C@H]1CO2 | -1 | x | -7 | 2 | x
